45 compounds from PMC4336329 (PLoS ONE, 2015) can be followed below.

About 14,000 (4.5%) of roughly 310,000 compounds showed an effect of 50% or more. The effect is printed as a negative number. Shown is part of a subset that was picked to be rich in strong results.
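Note: peak tail current of the secondary pulse compared with the same well before compound.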

The target of this experiment is human ether-à-go-go-related gene (hERG) potassium channel (human, UniProt Q12809). The experiment can be described thus: primary screen, population patch clamp on CHO cells stably expressing hERG; higher = less effect of the substance.
Sequence of human ether-à-go-go-related gene (hERG) potassium channel (Q12809 whole entry, looked up): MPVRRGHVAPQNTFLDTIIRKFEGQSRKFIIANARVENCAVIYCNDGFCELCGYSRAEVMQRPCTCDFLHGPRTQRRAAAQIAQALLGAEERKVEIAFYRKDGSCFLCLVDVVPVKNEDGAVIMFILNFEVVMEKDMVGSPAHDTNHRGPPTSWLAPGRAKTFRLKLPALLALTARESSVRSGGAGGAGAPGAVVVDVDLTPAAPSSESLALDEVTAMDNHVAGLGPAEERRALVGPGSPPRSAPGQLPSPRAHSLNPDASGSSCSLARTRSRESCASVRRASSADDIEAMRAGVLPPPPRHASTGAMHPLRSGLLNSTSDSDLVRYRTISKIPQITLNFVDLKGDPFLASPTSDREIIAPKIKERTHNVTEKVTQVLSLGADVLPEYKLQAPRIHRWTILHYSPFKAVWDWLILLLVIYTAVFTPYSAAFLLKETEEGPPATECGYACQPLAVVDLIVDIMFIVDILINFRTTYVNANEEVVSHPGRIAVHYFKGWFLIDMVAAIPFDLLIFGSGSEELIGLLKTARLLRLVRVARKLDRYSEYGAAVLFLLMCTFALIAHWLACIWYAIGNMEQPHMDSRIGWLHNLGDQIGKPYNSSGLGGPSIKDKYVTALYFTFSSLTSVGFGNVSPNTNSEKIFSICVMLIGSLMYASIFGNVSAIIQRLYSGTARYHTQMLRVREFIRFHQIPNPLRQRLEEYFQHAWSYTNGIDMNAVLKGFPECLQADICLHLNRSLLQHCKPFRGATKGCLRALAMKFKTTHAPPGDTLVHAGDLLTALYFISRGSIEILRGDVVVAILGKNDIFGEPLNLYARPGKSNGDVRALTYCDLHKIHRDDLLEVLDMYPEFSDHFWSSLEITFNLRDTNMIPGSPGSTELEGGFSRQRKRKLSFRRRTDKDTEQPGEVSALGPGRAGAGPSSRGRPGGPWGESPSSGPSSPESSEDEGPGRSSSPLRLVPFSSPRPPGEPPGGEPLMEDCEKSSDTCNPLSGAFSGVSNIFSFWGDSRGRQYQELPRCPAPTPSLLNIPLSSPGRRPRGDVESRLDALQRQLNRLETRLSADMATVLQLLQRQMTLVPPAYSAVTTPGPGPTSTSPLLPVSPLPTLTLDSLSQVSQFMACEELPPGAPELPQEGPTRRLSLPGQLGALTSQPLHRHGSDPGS
Regarding `CCOCCCNC(=O)CCNS(=O)(=O)c1ccc(C)cc1`, the “hERG current change (%, negative = inhibition) at 10uM” value is 3.47%.
Turning to `COc1ccc2[nH]c3c(NCCCOC(C)C)ncnc3c2c1`, the “hERG current change (%, negative = inhibition) at 10uM” value is 9.68%.
Turning to `Cc1cc(C(=O)N(Cc2nnc(-c3ccc(Cl)cc3)o2)C(C)C)c2ccccc2n1`, the “hERG current change (%, negative = inhibition) at 10uM” value was -58.5%.
As to `CCN(CC)C(=S)Sc1c(-c2ccccc2)c2cc(Cl)ccc2[nH]c1=O`, the “hERG current change (%, negative = inhibition) at 10uM” value was 5.42%.
In the case of `O=c1[nH]c(=O)n(Cc2ccccc2)c(O)c1C=NCCCn1ccnc1`, the “hERG current change (%, negative = inhibition) at 10uM” value was 1.23%.
Turning to `CCCN1CCC(=O)N([C@H](COc2ccccc2)c2ccccc2)CC1`, the “hERG current change (%, negative = inhibition) at 10uM” value is -78.2%.
As to `COc1ccc(NC(=O)COC(=O)c2n[nH]c3ccccc23)c(OC)c1`, the “hERG current change (%, negative = inhibition) at 10uM” value was -4.2%.
As for `O=C(Cn1cnc2ccccc2c1=O)NCCC(=O)N1CCN(c2ccccc2)CC1`, the “hERG current change (%, negative = inhibition) at 10uM” value is on record as -7.6%.
Take `O=C(CCl)Nc1cccc(S(=O)(=O)NC2=NCCC2)c1`: the “hERG current change (%, negative = inhibition) at 10uM” value is given as -0.632%.
As for `O=C(Oc1c(-c2ccccc2)c(=O)n2c3c(cccc13)CC2)c1ccc(F)cc1`, the “hERG current change (%, negative = inhibition) at 10uM” value is 10.4%.
As to `CC(C)Oc1ccc(N2CC(C(=O)Nc3ccccc3C(=O)NC3CC3)CC2=O)cc1` (stereo not drawn), the “hERG current change (%, negative = inhibition) at 10uM” value is given as -66.2%.
With `CC(C)NC(=O)COC(=O)c1ccc(Cl)c(S(N)(=O)=O)c1` the figure was 18.6%.
Consider `CC(C)N1CCc2c(sc(NC(=O)c3nc4ccccc4s3)c2C(N)=O)C1.Cl`, for which the “hERG current change (%, negative = inhibition) at 10uM” value is listed as -45.1%.
The result for `CSc1ccccc1OCc1cc(C(=O)N2CCSCC2)no1` reads 0.366%.
The result for `CCC(=O)NC(c1cccs1)c1cc(Cl)c2cccnc2c1O` (stereo not drawn) reads -2.87%.
With `Clc1c(CSc2nc3ccccc3o2)nc2sccn12`, the “hERG current change (%, negative = inhibition) at 10uM” value was 5.65%.
With `O=C(CCN1C(=O)[C@@H]2Cc3ccccc3CN2C1=O)Nc1cccc(F)c1`, the “hERG current change (%, negative = inhibition) at 10uM” value was -13.8%.
The result for `NNc1nnc2c3cc(F)ccc3n(Cc3ccccc3)c2n1` reads -22.4%.
For the compound `O=C(O)CNC(=O)c1ccccc1Br`, the “hERG current change (%, negative = inhibition) at 10uM” value is 9.63%.
With `CCOC(=O)c1c(NC(=O)c2cccs2)sc(C)c1C`, the “hERG current change (%, negative = inhibition) at 10uM” value is given as 3.46%.
As for `CCOC(=O)c1c(C)n(C)c2ccc(OCC(N)=O)cc12`, the “hERG current change (%, negative = inhibition) at 10uM” value is reported as 7.9%.
Take `O=c1c2ccccc2nc(CSc2ncnc3nc[nH]c23)n1-c1ccc(Cl)c(Cl)c1`: the “hERG current change (%, negative = inhibition) at 10uM” value is recorded as 5.27%.
`O=c1c2[nH]c3cccc(Cl)c3c2ncn1Cc1ccncc1`: the “hERG current change (%, negative = inhibition) at 10uM” value came out at -13.6%.
On to `O=C(c1cc(COc2ccc(F)cc2Cl)on1)N1CCC(c2ccncc2)CC1`, for which the “hERG current change (%, negative = inhibition) at 10uM” value was -72.5%.
As for `Cc1ccc(S(=O)(=O)N2CCOCC2)cc1C(=O)NCc1ccccn1`, the “hERG current change (%, negative = inhibition) at 10uM” value turned out to be -0.76%.
Consider `Cc1nc2nc[nH]n2c(=O)c1NS(C)(=O)=O`, for which the “hERG current change (%, negative = inhibition) at 10uM” value amounted to 4.48%.
Consider `Cc1cc(N2CCCC2)ccc1C=C(C#N)C#N`, for which the “hERG current change (%, negative = inhibition) at 10uM” value amounted to -13.2%.
The result for `CCN1CCN(S(=O)(=O)c2ccc(Cl)c(C(=O)Nc3ccc(C(=O)N(CC)CC)cc3)c2)CC1` reads 0.597%; that for `COc1ccccc1OCC(O)CN1CCOCC1` (stereo not drawn), 15.2%.
As to `CN(C)c1ccc(C(CC(=O)O)C(=O)O)cc1` (stereo not drawn), the “hERG current change (%, negative = inhibition) at 10uM” value is listed as 14.4%.
`COc1ccc(N(CC(=O)N/N=C/c2cccnc2)S(=O)(=O)c2ccc(C)cc2)cc1OC`: the “hERG current change (%, negative = inhibition) at 10uM” value is on record as -14.2%.
In the case of `CCOC(=O)C1CCCN(Cc2cn[nH]c2-c2ccc(F)cc2F)C1` (stereo not drawn), the “hERG current change (%, negative = inhibition) at 10uM” value turned out to be -2.03%.
`CC1CCCCN1Cc1c(O)ccc2c(=O)c(-c3ccc(Cl)cc3Cl)coc12` (stereo not drawn): the “hERG current change (%, negative = inhibition) at 10uM” value is -60.7%.
`COc1ccc(S(=O)(=O)Cc2ccc(C(=O)NC3CCCCC3)o2)cc1`: the “hERG current change (%, negative = inhibition) at 10uM” value is recorded as -2.17%.
The result for `CCN1CCN(c2cc(C)c3cc(NC(=O)c4cccc(OC)c4)ccc3n2)CC1` reads -50.9%; that for `CCOc1ccc(C(C)(C)C)cc1S(=O)(=O)Nc1ccncc1`, 17%; that for `Cc1c(C)c2ccc(OC(C)C(=O)NCCCn3ccnc3)c(C)c2oc1=O` (stereo not drawn), -6.05%.
`O=C(NCc1ccccn1)c1ccc(OC2CCN(Cc3ccccc3)CC2)cc1`: the “hERG current change (%, negative = inhibition) at 10uM” value worked out at -10.2%.
Take `COc1ccc(CCN(C)C(=O)c2cc(-c3ccc(C)cc3)nc3ccccc23)cc1OC`: the “hERG current change (%, negative = inhibition) at 10uM” value was determined as -26.7%.
In the case of `COc1ccc2nc(NC(=O)c3cc(S(=O)(=O)N4CCOCC4)ccc3C)sc2c1`, the “hERG current change (%, negative = inhibition) at 10uM” value is given as 1.72%.
As for `CCOC(NC(=O)c1ccccc1)C(NC(=O)c1ccccc1)OCC` (stereo not drawn), the “hERG current change (%, negative = inhibition) at 10uM” value was -0.069%.
As for `CC(NCc1ccc(S(N)(=O)=O)cc1)C(=O)Nc1ccc([N+](=O)[O-])cc1Cl` (stereo not drawn), the “hERG current change (%, negative = inhibition) at 10uM” value is -50.5%.
Take `C=CCN(c1ccc(C(=O)NCCCn2ccnc2)cc1)S(C)(=O)=O`: the “hERG current change (%, negative = inhibition) at 10uM” value is on record as 12.3%.
Consider `C=CCn1c(O)c(C(C)=Nc2cccc(C(=O)O)c2)c(=O)[nH]c1=O`, for which the “hERG current change (%, negative = inhibition) at 10uM” value stood at 1.4%.
Regarding `CC(=O)COC(=O)C1=NN(c2ccccc2)C(=O)CC1`, the “hERG current change (%, negative = inhibition) at 10uM” value is on record as 23.7%.
